Experimental findings from ChEMBL document CHEMBL3988442, “University of Dundee, Small-Polar-MMV Screening Library” (2021) are described below.

Molecules are shown by their SMILES.

The target in the assay is T1, Aspartate--tRNA(Asp/Asn) ligase (Mycobacterium tuberculosis (strain ATCC 25618 / H37Rv)) (UniProt P9WFW3).
T1 sequence (whole entry): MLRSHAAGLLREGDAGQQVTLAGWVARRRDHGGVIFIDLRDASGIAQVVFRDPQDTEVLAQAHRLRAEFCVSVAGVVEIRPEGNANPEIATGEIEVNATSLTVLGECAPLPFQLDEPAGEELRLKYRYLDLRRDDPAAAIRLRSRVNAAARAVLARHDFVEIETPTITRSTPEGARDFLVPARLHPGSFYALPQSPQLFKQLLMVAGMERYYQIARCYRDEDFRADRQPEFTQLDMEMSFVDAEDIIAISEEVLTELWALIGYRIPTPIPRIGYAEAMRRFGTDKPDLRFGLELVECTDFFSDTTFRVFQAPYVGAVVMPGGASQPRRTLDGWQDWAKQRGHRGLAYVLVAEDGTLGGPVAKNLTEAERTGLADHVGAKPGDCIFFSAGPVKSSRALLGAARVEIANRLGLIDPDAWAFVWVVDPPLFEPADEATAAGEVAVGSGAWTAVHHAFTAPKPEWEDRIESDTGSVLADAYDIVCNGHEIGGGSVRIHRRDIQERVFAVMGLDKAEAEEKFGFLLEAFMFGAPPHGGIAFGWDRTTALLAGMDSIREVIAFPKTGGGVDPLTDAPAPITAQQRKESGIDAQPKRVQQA
Put plainly: Assay for Asp RNA synthetase-1 from Mycobacterium tuberculosis. The class given is functional. Details: scale not given: in the data most compounds retested in dose-response had high values. Particulars: 30 µM.
In the case of `CCOC(=O)C1CCCN(c2ccc(-c3nc(C)no3)cn2)C1` (stereo unspecified), the Percent Effect is -0.931%. The figure for `COc1ccc(-n2cnnc2SCC(C)(C)O)cn1` is -0.425%; for `O=C(NCCCn1ccnc1)N1CCCC1c1ccncc1` (stereo unspecified) it is -2.68%. Regarding `CCC(O)CNC(=O)C1(N(C)Cc2ccccc2)Cc2ccccc2C1` (stereo unspecified), the Percent Effect is 2.72%. The figure for `CCc1nsc(NC2CCCn3nc(CC)nc32)n1` (stereo unspecified) is 1.74%; for `CSC(C)(C)CNC(=O)NC1CCSCC1` it is 0.103%. The figure for `CC(C)(C)N1CC(C(=O)N2CCN(CCc3ccccc3)CC2)CC1=O` (stereo unspecified) is 0.448%; for `N#Cc1cccc(CS(=O)(=O)NCC(O)Cc2ccccc2)c1` (stereo unspecified) it is -0.908%. The figure for `CN(Cc1csc(-c2cccs2)n1)C(=O)CCn1ccccc1=O` is -1.85%; for `Cc1nccn1CCC1CCCCN1Cc1ccncc1` (stereo unspecified) it is -1.16%; for `CN(CCNC(=O)N1CCN(Cc2ccon2)CC1)C1CCCC1` it is -5.04%. As for `Cc1cnn(Cc2cc(F)ccc2F)c1NC(=O)NC1CC1`, the Percent Effect was -1.44%. The figure for `CC(C)CN1CCCn2nc(CNC(=O)CCN)cc2C1` is -0.839%; for `COc1cccc(CN(C)C(=O)CN2CCN(c3nccn3C)CC2)c1` it is 2.95%; for `CCCC(NC(=O)c1ccc(OC)cc1F)c1nnn[nH]1` (stereo unspecified) it is -1.41%. For `CSCCC1c2nc[nH]c2CCN1Cc1cc(Cl)ccc1O` (stereo unspecified) the value was 0.954%; for `COC1CCN(C(=O)c2c(Cl)c3ccccc3n2C)CC1`, -5.5%. The figure for `CCS(=O)(=O)N1CCC(c2nnc(CN3CCCC3)n2C2CC2)CC1` is -0.379%; for `COc1cccc(S(=O)(=O)CCN2CCCN(C(C)=O)CC2)c1` it is -1.55%; for `Cc1nn(-c2ccccc2)c2c1C(c1ccc(C(=O)O)cc1)CC(=O)N2` (stereo unspecified) it is 1.57%. For the molecule `CN1C(=O)CC(C(=O)O)C12CCN(Cc1ccc(F)cc1Cl)CC2` (stereo unspecified), the Percent Effect was -1.07%.
